# Results reported in PubChem BioAssay (NCATS).
# Values without a mark were called inactive. Results filed as inconclusive are left out. Entries that show only a call come without a potency. Activity calls are given as the source filed them. The call rests on the fitted dose curve; in most records, active means well fitted curve in the direction sought with a large enough effect; inconclusive means small, poorly fitted or top-dose-only effect, or another doubt; inactive means no such curve, though single readings can be large; an effect the other way counts as inactive or inconclusive.
# Assays:
# [1] = target: Tyrosine-protein phosphatase non-receptor type substrate 1 (Homo sapiens) + Leukocyte surface antigen CD47 (Homo sapiens) (UniProt P78324+Q08722); experiment: CD47-SIRPalpha protein protein interaction - Alpha assay qHTS validation (AID 1347059);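 further: bead proximity luminescence from CD47 binding SIRPalpha after compound preincubation with SIRPalpha; potency means the concentration at half of the fitted maximal effect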
# Method in brief: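 AlphaScreen signal between CD47-His (12.5 nM) and biotin-SIRPalpha (25 nM) soluble extracellular domains, bead-captured via Ni-NTA and streptavidin. Compounds, in 7-point titrations, met SIRPalpha 30 min before CD47; PBS pH 7.4 with 0.05% IGEPAL.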
# [2] = target: Parathyroid hormone/parathyroid hormone-related peptide receptor (Homo sapiens) (UniProt Q03431); experiment: qHTS for PTHR1 Agonists: Optimization Screen against the NCGC LOPAC library (AID 1347079);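 further: GloSensor cAMP luminescence in HEK-293 GP2 cells expressing human PTHR1 with IBMX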
# Method in brief: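 HEK-293 GP2 cells, PTHR1 + GloSensor cAMP; 3000 cells/well, o/n. Luciferin + IBMX 0.5mM each (stock), 1 hr 37C. Cpd titration, 1 hr 37C. Lum after 15 min RT. Ctrl M-PTH(1-15) top 10uM.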
# [3] = target: N-terminal Xaa-Pro-Lys N-methyltransferase 1 (Homo sapiens) (UniProt Q9BV86); experiment: qHTS Assay for Inhibitors of N-terminal methyltransferase 1 (NTMT1): LOPAC validation of the NTMT1 SAHH-coupled ThioGlo3 Assay (AID 1347143);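 further: SAH from peptide methylation measured as thiol fluorescence via SAHH coupling and ThioGlo3; potency means the concentration at half of the fitted maximal effect; nearly all actives have a fitted effect of over 70% in size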
# Method in brief: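 NTMT1 125nM + cpds (various conc.), 1 min RT; add SAM 100uM/SAHH 10uM/ThioGlo3 15uM (addition mix). SAHH-coupled thiol detection, Ex340/Em450, t0 and 30 min RT; signal normalized to background. LOPAC 1280-cpd pilot.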
# [4] = tested on: Zika virus NS2B-NS3 protease (unlinked); experiment: Optimization of GU AMC qHTS for Zika virus inhibitors: Unlinked NS2B-NS3 protease assay (AID 1347151); further: potency means the concentration at half of the fitted maximal effect; nearly all actives have a fitted effect of over 80% in size
# Method in brief: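 Fluorescence gain (340/450 nm) over 15 min at room temperature, ~20% conversion, gave percent inhibition fitted to a 4-parameter Hill equation; enzyme was unlinked NS2B-NS3 (25 nM final), pH 8.0 Tris buffer.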
# [5] = Confirmatory screen GU Rhodamine qHTS for Zika virus inhibitors qHTS (AID 1347157); further: potency means the concentration at half of the fitted maximal effect; nearly all actives have a fitted effect of over 70% in size
# Method in brief: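 In dose–response format, inhibition of unlinked protease (25 nM) was measured with 1.5 microM bis-peptide Rhodamine110 substrate. Aprotinin served as the intraplate control.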
# [6] = tested on: Zika virus NS2B-NS3 protease (linked); experiment: 384 well plate NINDS AMC confirmatory qHTS for Zika virus inhibitors (AID 1347163); further: potency means the concentration at half of the fitted maximal effect; nearly all actives have a fitted effect of over 50% in size
# Method in brief: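 Fluorescence at 355/460 nm was read after 25 minutes of cleavage of 30 microM Ac-VKTGKR-AMC at room temperature, in the dark. Before substrate addition, compounds (up to 1 mM final) sat ~15 minutes with 5, 30 or 60 nM linked protease. Signals were normalized to no-enzyme and no-inhibitor wells.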
# [7] = tested on: Zika virus NS2B-NS3 protease (linked construct); experiment: 384 well plate NINDS Rhodamine confirmatory qHTS for Zika virus inhibitors (AID 1347164);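 further: fluorescence from protease cleavage of Ac-LKRR-rhodamine 110 substrate; top concentration of the series differs between compounds; nearly all actives have a fitted effect of over 65% in size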
# Method in brief: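 Fluorescence at 485/538 nm was measured 25 minutes after adding 10 microM Ac-LKRR-Rd substrate, in the dark at room temperature. The protease (5, 30 or 60 nM final) had been preincubated ~15 minutes with compound; aprotinin as control.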
# [8] = target: Lysine-specific demethylase 5B (Homo sapiens) (UniProt Q9UGL1); experiment: Optimization screen for KDM5B Histone Demethylases FDH coupled qHTS against the LOPAC library (AID 1347166)
# Method in brief: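 KDM5BDeltaAP (200nM final) in 50mM HEPES pH 7.5, 0.01% Tween-20 was preincubated with compound for 10 min at room temperature. A substrate mix of 12.5uM H3K4Me3, 25uM a-ketoglutarate, ascorbate, Fe2+, NAD+ and formaldehyde dehydrogenase was then added. NADH fluorescence (340/450 nm) was read initially and after 30 min.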
# [9] = Tertiary RLuc qRT-PCR qHTS assay for Zika virus inhibitors (AID 1347169); further: top concentration of the series differs between compounds; nearly all actives have a fitted effect of over 55% in size
# Method in brief: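 Orthogonal cell-based readout: luminescence measured 1-1.5 hrs after adding live-cell Renilla substrate to Vero cells that had been infected with ZIKV-RLuc (MOI 1-2) post-compound, incubated 48-72 hrs at 37 degrees C.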
# [10] = qHTS to identify inhibitors of the type 1 interferon - major histocompatibility complex class I in skeletal muscle: primary screen against the NCATS LOPAC collection (AID 1347405);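 further: lytic HiBiT luminescence reporting HLA-B protein level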
# Method in brief: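 After 24 h at 37 C with compounds (7-point, 1:4.3 dilutions, 46 uM top final) plus 4 ng/ml IFN-beta, luminescence from lytic HiBiT detection was measured. HLA-B*08:01 in C25cl48 myoblasts carried an endogenous C-terminal HiBiT tag; medium lacked dexamethasone.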
# [11] = qHTS for inhibitors of adenylyl cyclases using a fission yeast platform: a pilot screen against the NCATS LOPAC library (AID 1347410)
# Method in brief: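 GFP from fbp1-GFP reporter, read by Acumen laser cytometry, indicates AC inhibition in fission yeast expressing AC9, GNAS and PDE4D2. Cells grown 18 h in the dark at 30C with compounds, final up to 57 uM.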
# [12] = target: Single-stranded DNA cytosine deaminase (Homo sapiens) (UniProt Q9GZX7); experiment: Validation qHTS assay for inhibitors of Activation Induced Cytidine Deaminase (AID): AID signal (AID 1347429); further: potency means the concentration at half of the fitted maximal effect
# Method in brief: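 Compounds (final up to 114 uM) preincubated with AID plus UDG; 250 nM DJC20/DJC23 substrate mix (4x stock) added, 4 hr at room temperature, then NaOH, 30 min. Read 1 fluorescence at 540 nm excitation, 590 nm emission.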
# [13] = Primary qHTS for inhibitors of La Crosse Virus (LACV) - induced cell death in SH-SY5Y cells (AID 1508616);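 further: top concentration of the series differs between compounds; higher means more rescue of cells from virus-induced death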
# Method in brief: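 Rescue of virus-induced death was read as ATPLite luminescence after 6 days at 37C, scaled between DMSO wells with LACV and without virus. Cells were SH-SY5Y, 6000/well, infected at 0.01 MOI after compound addition.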
# [14] = Primary qHTS for small molecule stabilizers of the endoplasmic reticulum resident proteome: Secreted ER Calcium Modulated Protein (SERCaMP) assay (AID 1508630)
# Method in brief: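 The SH-SY5Y reporter protocol was run at 3 concentrations up to 38.3 uM (primary) or 11 concentrations (follow-up): 16 h compound, 100 nM thapsigargin for 4 h, then extracellular luciferase luminescence.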
# Papain (Carica papaya) = Papain (Carica papaya) (UniProt P00784); experiment: Primary qHTS assay for inhibitors of the protease papain (AID 1645873);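 further: papain turnover of Z-FR-AMC read as the AMC fluorescence gain over 10 min; potency means the concentration at half of the fitted maximal effect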
# [15] = target: Rap guanine nucleotide exchange factor 3 (Homo sapiens) (UniProt O95398); experiment: Confirmatory qHTS for antagonist of cAMP-regulated guanine nucleotide exchange factor 3 (EPAC1) (AID 1645880); further: potency means the concentration at half of the fitted maximal effect; nearly all actives have a fitted effect of over 55% in size
# Method in brief: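 Released BODIPY-GDP fluoresces less than Rap1-bound BODIPY-GDP; the signal is followed at 480/540 nm at 5-min intervals over 30 min, after 5 min at room temperature. Reactions contain 100 nM EPAC1, 250 nM RAP1B-BODIPY-GDP and 50 uM GDP; results are normalized to ATA and DMSO.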
# [16] = target: Rap guanine nucleotide exchange factor 3 (Homo sapiens) (UniProt O95398); experiment: Confirmatory qHTS for agonist of cAMP-regulated guanine nucleotide exchange factor 3 (EPAC1) (AID 1645881);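 further: EPAC1 catalysed release of BODIPY-GDP from Rap1B seen as fluorescence loss; nearly all actives have a fitted effect of over 75% in size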
# [17] = target: Rap guanine nucleotide exchange factor 4 (Homo sapiens) (UniProt Q8WZA2); experiment: Confirmatory qHTS for agonist of cAMP-regulated guanine nucleotide exchange factor 4 (EPAC2) (AID 1645884);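 further: nucleotide exchange releases bodipy-GDP from Rap1 and this lowers its fluorescence; nearly all actives have a fitted effect of over 65% in size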
# [18] = target: Rap guanine nucleotide exchange factor 4 (Homo sapiens) (UniProt Q8WZA2); experiment: Confirmatory qHTS for antagonist of cAMP-regulated guanine nucleotide exchange factor 4 (EPAC2) (AID 1645885); further: potency means the concentration at half of the fitted maximal effect; nearly all actives have a fitted effect of over 25% in size
# [19] = target: Metallo-beta-lactamase type 2 (Klebsiella pneumoniae) (UniProt C7C422); experiment: qHTS to identify inhibitors of the New Delhi Metallo-beta-lactamase (NDM): assay validation screen against the NCATS LOPAC Collection (AID 1794843); further: potency means the concentration at half of the fitted maximal effect
# Method in brief: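 NDM-1 at 2 nM final in 50 mM HEPES pH 7.0, 1 uM ZnSO4, 0.01% Tween20, preincubated with LOPAC compounds pinned in DMSO; 50 uM nitrocefin (stock) added. Hydrolysis read as absorbance at 485 nm in the plateau phase.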
# [20] = target: Glutathione peroxidase 1 (Homo sapiens) (UniProt P07203); experiment: Primary qHTS Assay for Inhibitors of Recombinant Selenoprotein Glutathione Peroxidase 1 (GPX1) (AID 1845191); further: nearly all actives have a fitted effect of over 65% in size
# Method in brief: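 NADPH consumption tracked by fluorescence at 340/450 nm between t=0 and t=15 min, room temperature. Final mix: 10 nM GPX1, 100 nM glutathione reductase, 1 mM GSH, 0.5 mM NADPH, 0.5 mM cumene hydroperoxide, 0.01% BSA; 30 min compound–enzyme preincubation.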
# Sequence of Rap guanine nucleotide exchange factor 3 (Homo sapiens) (O95398 whole entry, looked up): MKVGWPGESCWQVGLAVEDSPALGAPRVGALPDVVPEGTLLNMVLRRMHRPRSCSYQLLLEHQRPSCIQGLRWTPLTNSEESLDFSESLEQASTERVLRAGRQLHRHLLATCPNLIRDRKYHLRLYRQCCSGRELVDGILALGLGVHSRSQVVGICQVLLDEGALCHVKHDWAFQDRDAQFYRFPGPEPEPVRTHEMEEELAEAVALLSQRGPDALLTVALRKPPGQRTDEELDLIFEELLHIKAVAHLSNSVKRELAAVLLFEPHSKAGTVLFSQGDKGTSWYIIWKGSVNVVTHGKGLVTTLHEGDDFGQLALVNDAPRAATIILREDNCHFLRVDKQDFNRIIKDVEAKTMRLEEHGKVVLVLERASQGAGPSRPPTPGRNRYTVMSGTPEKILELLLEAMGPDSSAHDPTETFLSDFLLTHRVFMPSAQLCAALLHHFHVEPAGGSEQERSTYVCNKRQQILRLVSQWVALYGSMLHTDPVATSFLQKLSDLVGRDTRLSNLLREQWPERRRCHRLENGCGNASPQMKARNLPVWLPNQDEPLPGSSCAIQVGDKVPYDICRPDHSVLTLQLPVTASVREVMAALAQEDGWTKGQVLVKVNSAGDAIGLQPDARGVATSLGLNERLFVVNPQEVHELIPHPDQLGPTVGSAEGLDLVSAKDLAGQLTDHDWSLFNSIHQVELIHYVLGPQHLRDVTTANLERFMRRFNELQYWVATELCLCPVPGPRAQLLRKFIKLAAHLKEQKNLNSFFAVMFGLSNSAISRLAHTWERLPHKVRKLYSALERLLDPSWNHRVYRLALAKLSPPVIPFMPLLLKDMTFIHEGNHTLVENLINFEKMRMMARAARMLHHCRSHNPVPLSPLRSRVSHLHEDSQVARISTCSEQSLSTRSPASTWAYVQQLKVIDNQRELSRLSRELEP
# Sequence of Rap guanine nucleotide exchange factor 4 (Homo sapiens) (Q8WZA2 whole entry, looked up): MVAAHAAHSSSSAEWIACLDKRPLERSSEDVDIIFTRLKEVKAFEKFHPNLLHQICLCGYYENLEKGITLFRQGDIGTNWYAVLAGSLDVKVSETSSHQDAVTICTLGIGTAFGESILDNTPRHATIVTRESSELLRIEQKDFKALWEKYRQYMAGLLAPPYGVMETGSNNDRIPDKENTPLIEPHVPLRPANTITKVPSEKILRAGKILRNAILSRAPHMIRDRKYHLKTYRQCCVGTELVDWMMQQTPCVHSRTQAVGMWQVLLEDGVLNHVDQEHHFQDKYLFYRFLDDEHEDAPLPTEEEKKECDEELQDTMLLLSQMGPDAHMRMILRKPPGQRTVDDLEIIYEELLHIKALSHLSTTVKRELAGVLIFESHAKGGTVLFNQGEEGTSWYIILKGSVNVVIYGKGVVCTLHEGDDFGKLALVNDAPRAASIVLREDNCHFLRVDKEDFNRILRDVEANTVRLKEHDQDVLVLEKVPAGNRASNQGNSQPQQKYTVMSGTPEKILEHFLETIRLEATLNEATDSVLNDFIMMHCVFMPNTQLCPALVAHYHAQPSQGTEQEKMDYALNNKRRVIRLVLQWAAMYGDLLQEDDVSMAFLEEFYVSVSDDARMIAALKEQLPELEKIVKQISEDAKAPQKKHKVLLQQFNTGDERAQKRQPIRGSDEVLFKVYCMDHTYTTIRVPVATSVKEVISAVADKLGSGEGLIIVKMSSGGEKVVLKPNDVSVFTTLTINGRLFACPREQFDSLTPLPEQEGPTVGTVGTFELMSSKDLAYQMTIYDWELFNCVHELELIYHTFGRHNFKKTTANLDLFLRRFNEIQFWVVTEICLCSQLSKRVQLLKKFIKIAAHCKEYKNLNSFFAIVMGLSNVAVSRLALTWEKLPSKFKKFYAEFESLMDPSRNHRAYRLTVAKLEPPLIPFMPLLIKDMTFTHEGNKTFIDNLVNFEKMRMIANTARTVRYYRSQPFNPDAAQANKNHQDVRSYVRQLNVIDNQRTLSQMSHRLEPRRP
# Sequence of Single-stranded DNA cytosine deaminase (Homo sapiens) (Q9GZX7 whole entry, looked up): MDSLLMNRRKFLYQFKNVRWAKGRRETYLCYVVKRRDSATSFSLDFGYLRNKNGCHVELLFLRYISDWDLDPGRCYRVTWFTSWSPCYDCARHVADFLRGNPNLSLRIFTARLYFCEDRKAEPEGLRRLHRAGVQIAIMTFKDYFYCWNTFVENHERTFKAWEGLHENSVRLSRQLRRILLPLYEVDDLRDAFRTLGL
# Sequence of Lysine-specific demethylase 5B (Homo sapiens) (Q9UGL1 whole entry, looked up): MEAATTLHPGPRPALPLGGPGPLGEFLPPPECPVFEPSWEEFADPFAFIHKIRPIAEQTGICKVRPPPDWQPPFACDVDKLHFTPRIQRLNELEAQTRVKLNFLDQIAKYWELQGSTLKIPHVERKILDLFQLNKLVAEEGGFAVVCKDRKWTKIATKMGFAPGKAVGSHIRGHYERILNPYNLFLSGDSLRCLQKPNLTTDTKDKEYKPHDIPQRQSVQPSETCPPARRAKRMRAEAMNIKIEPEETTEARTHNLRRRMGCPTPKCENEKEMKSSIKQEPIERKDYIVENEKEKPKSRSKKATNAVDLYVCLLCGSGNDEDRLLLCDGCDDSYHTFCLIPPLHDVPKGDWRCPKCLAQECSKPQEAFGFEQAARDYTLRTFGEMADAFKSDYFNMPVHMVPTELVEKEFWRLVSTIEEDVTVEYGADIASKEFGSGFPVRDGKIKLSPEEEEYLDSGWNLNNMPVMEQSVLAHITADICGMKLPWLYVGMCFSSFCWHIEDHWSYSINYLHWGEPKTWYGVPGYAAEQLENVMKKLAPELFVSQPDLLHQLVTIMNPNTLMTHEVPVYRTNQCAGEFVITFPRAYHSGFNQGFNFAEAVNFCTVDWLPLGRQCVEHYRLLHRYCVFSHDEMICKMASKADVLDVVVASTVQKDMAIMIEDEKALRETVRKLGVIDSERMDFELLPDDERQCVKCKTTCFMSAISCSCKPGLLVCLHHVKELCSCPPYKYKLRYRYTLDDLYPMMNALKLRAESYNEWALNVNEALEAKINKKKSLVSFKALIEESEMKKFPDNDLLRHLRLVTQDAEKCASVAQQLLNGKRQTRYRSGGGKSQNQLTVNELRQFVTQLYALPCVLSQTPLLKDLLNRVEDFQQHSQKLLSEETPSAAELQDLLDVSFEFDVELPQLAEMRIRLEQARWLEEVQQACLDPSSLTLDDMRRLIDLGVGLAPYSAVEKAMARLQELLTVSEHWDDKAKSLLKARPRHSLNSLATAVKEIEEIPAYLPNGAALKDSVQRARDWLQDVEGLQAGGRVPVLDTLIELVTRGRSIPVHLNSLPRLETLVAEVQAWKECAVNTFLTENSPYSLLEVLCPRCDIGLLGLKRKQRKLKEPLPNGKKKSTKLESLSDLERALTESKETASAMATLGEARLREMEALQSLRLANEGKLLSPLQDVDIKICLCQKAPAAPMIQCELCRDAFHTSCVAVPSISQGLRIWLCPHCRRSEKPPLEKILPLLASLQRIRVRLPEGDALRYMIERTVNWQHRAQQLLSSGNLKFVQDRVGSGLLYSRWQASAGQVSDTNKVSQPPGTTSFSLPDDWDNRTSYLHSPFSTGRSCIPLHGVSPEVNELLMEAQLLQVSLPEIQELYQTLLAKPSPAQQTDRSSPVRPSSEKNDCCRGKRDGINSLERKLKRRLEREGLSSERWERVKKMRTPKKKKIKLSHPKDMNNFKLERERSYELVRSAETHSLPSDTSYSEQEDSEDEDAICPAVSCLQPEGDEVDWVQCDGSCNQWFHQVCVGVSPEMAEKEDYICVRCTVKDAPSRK
# Sequence of N-terminal Xaa-Pro-Lys N-methyltransferase 1 (Homo sapiens) (Q9BV86 whole entry, looked up): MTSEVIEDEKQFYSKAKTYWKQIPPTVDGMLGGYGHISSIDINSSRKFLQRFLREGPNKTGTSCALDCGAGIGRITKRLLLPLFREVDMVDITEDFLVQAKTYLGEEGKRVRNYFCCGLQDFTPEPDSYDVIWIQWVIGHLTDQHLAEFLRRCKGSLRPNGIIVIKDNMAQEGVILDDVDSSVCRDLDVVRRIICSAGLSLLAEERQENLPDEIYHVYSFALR
# Sequence of Papain (Carica papaya) (P00784 whole entry, looked up): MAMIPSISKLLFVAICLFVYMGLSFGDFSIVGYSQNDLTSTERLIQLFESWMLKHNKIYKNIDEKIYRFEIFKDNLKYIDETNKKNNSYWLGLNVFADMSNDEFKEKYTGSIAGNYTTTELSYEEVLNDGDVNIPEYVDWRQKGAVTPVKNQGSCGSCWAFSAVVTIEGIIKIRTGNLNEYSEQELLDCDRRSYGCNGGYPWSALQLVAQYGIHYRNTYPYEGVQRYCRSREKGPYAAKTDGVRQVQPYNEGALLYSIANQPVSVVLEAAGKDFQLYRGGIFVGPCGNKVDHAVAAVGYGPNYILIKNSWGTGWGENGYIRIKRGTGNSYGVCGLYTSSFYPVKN
# Sequence of Glutathione peroxidase 1 (Homo sapiens) (P07203 whole entry, looked up): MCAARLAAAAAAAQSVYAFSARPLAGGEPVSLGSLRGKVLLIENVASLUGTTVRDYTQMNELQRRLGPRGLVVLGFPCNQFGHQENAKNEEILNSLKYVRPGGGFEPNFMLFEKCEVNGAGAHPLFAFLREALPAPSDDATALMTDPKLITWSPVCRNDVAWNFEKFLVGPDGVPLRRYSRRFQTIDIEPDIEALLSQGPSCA
# Sequence of Metallo-beta-lactamase type 2 (Klebsiella pneumoniae) (C7C422 whole entry, looked up): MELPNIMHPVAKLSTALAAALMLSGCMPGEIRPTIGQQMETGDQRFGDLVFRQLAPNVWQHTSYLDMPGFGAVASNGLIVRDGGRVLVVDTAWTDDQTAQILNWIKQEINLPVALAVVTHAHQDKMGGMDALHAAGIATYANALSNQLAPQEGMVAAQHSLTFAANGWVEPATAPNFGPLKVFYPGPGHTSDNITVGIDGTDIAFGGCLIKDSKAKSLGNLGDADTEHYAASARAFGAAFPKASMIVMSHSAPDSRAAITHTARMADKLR
smiles,measurement,setting,value
Nc1c(S(=O)(=O)O)cc(Nc2ccc(Nc3nc(Cl)nc(Nc4ccc(S(=O)(=O)O)cc4)n3)c(S(=O)(=O)O)c2)c2c1C(=O)c1ccccc1C2=O,Potency,[1],11.7 µM (active)
same,outcome,[2],inactive
same,Potency,[3],44.7 µM (active)
same,Potency,[4],10.6 µM (active)
same,Potency,[5],2.24 µM (active)
same,Potency,[6],10 µM (active)
same,Potency,[7],inactive
same,outcome,[8],inactive
same,Potency,[9],inactive
same,Potency,[10],inactive
same,outcome,[11],inactive
same,Potency,[12],28.2 µM (active)
same,outcome,[13],inactive
same,Potency,[14],inactive
same,Potency,Papain (Carica papaya),1.78 µM (active)
same,Potency,[15],9.93 µM (active)
same,outcome,[16],inactive
same,outcome,[17],inactive
same,Potency,[18],22.1 µM (active)
same,Potency,[19],0.631 µM (active)
same,Potency,[20],inactive
